The values that follow come from PubChem BioAssay.

Structures are written as SMILES. Active and inactive are the calls of the source.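 How the source made its calls: active means inhibition at or above 50% relative to wild type and mutant plate controls; inactive means inhibition below 50%.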

A short description of this test: inhibitors of Chlamydomonas gravitaxis, primary screen, whole organism, Chlamydomonas reinhardtii, WT vs cilia-less mutant, absorbance, 96-well (AID 463189).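 Further: 0% = wild type cc124 cells in DMSO and 100% = ciliumless bld1 mutant cells.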 Particulars: OD600 absorbance, 2 days, at 10 µM, active compounds read high.
In the case of `OCc1cnc[nH]1`, the inhibition (in general, the change of the read-out against control, counted positive when it falls) is 3.19% (inactive).

Turning to `CCC1(C2=NCCN2)Cc2ccccc2O1` (stereo not drawn), the inhibition was -5.93% (inactive). With `C=CCN1CCc2cccc3c2[C@H]1Cc1ccc(O)c(O)c1-3`, the inhibition was 6.2% (inactive). As to `CN1CCc2cccc(Cl)c2CC1`, the inhibition was 9.04% (inactive). `S=C(NC1CCCCC1)N1CCC(c2cnc[nH]2)CC1`: the inhibition is 12.6% (inactive). Regarding `C/C=C(/C)C(=O)O[C@H]1C(C)=C2[C@H]([C@@H]1OC(=O)CCCCCCC)[C@@](C)(OC(C)=O)C[C@H](OC(=O)CCC)[C@@]1(O)[C@H]2OC(=O)[C@@]1(C)O`, the inhibition was -1.82% (inactive). For `Oc1cc2c(cc1O)[C@H]1c3ccccc3CN[C@@H]1CC2`, the inhibition is -2.75% (inactive).

Turning to `COc1cc(CCN)ccc1O`, the inhibition is 2.21% (inactive).

Take `CC(Cc1ccc(O)cc1)NCC(O)c1cc(O)cc(O)c1` (stereo not drawn): the inhibition is 1.02% (inactive). As to `CP(=O)(O)C1=CCNCC1`, the inhibition was 10% (inactive). `C[N+](C)(C)CC#CCOC(=O)Nc1cccc(Cl)c1`: the inhibition was 2.56% (inactive). Then `NC(CP(=O)(O)O)C(=O)O` (stereo not drawn), with 5.89% (inactive); and `CCCN1CCC[C@@H]2Cc3nc(N)ncc3C[C@H]21`, with 4.12% (inactive). In the case of `CC(C)NP(=O)(NC(C)C)OP(=O)(NC(C)C)NC(C)C`, the inhibition is 5.29% (inactive). On to `CN[C@@H](C)[C@H](O)c1ccccc1`, for which the inhibition is -4.11% (inactive). Next, `NNCc1cccc(O)c1`: -4.41% (inactive); `CCN(CC)C(=O)N[C@@H]1C[C@@H]2c3cccc4[nH]cc(c34)C[C@H]2N(C)C1`: 5.28% (inactive); `NC(CCP(=O)(O)O)C(=O)O` (stereo not drawn): 17.2% (inactive).

With `CCCN1CCC[C@@H](c2cccc(C#N)c2)C1`, the inhibition is 9.39% (inactive). Then `CCCn1c(=O)c2[nH]c(C3CCCC3)nc2n(CCCOC(=O)c2ccc(S(=O)(=O)F)cc2)c1=O`, with 0.089% (inactive); and `CCCN(CCC)[C@@H]1CCc2ccc(O)cc2C1`, with -3.45% (inactive); and `CP(=O)(O)CCCN`, with 3.64% (inactive). As to `O=C(O)CC[N+](=O)[O-]`, the inhibition was 2.51% (inactive). For `O=P(O)(O)C(Cl)(Cl)P(=O)(O)O`, the inhibition was 8.57% (inactive). On to `COc1cc(C=C(C#N)C#N)cc(O)c1O`, for which the inhibition is 10.5% (inactive).

For `CCNC(=O)[C@H]1O[C@@H](n2cnc3c(N)ncnc32)C(O)[C@H]1O` (stereo partly drawn), the inhibition was -1.46% (inactive). Turning to `N#CC(C#N)=Cc1cc(O)c(O)c(O)c1`, the inhibition was 7.39% (inactive). In the case of `CC1OC1P(=O)(O)O` (stereo not drawn), the inhibition was 0.291% (inactive).

For the compound `NC(CCCCCP(=O)(O)O)C(=O)O` (stereo not drawn), the inhibition was -3.46% (inactive). Then `Oc1ccc2c3c1O[C@H]1c4[nH]c5ccccc5c4C[C@@]4(O)C(C2)N(CC2CC2)CCC314` (stereo partly drawn), with 3.32% (inactive); and `NC(N)=Nc1ccc2[nH]c3c(c2c1)C[C@@]1(O)[C@H]2Cc4ccc(O)c5c4[C@@]1(CCN2CC1CC1)[C@H]3O5`, with -0.588% (inactive); and `NC(=NCCC[C@H](N)C(=O)O)N[N+](=O)[O-]`, with 2.94% (inactive). For `c1ccc2nc(N3CCNCC3)ccc2c1`, the inhibition is 4.23% (inactive).

In the case of `Nc1ccncc1`, the inhibition is 14.4% (inactive). `O=C(CCCN1CCC2(CC1)C(=O)N(CCc1ccc(N=C=S)cc1)CN2c1ccccc1)c1ccc(F)cc1`: the inhibition was 2.53% (inactive). In the case of `CCCN(CCC)C1Cc2cc(OC)c(OC)cc2C1`, the inhibition was -11.6% (inactive). Consider `CN1C2CCC1CC(OC(c1ccccc1)c1ccc(Cl)cc1)C2` (stereo not drawn), for which the inhibition was 11.8% (inactive). Then `CCCN1CC[C@@H]2c3cc(O)ccc3CC[C@@H]21`, with -3.65% (inactive).
